According to PubChem BioAssay (Tox21):
Records with an inconclusive call do not appear. Calls of active or inactive are those of the source. Unless noted, calls follow the shape of the dose curve; as a rule, active = well fitted curve in the direction sought with a large enough effect in the repeat runs; inconclusive = weak or mixed curves; inactive = no such curve, though single readings can be large; an effect the other way counts as inactive or inconclusive.

How the values were obtained:
[1] = qHTS assay to test for compound auto fluorescence at 535 nm (green) in HEK293 cells (AID 720680)
[2] = qHTS assay to test for compound auto fluorescence at 460 nm (blue) in HEK293 cell free culture (AID 720681)
How it was run: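 Blue fluorescence (Ex 405/Em 460 nm, triamterene-equivalent) was read immediately after pin transfer of compound or DMSO into medium (DMEM, 10% FBS) without cells.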

[3] = qHTS assay to test for compound auto fluorescence at 535 nm (green) in HEK293 cell free culture (AID 720682)
How it was run: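 No cells present: wells hold DMEM supplemented with 10% FBS, into which compound or vehicle is pinned. Green emission is then recorded (485 nm excitation, 535 nm emission) and scaled to fluorescein.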

[4] = qHTS assay to test for compound auto fluorescence at 590 nm (red) in HEK293 cell free culture (AID 720683)
How it was run: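 Red-channel autofluorescence of compounds in culture medium (DMEM, 10% FBS), no cells, measured at 540/590 nm. Rose Bengal sodium is the reference fluorophore for equivalence.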

[5] = qHTS assay to test for compound auto fluorescence at 590 nm (red) in HepG2 cell free culture (AID 720684)
How it was run: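 Plate contents were MEM with 10% FBS plus test compound or DMSO, no cells. Fluorescence was recorded with 540 nm excitation and 590 nm emission.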

[6] = qHTS assay to test for compound auto fluorescence at 460 nm (blue) in HepG2 cell free culture (AID 720685)
How it was run: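 Compound (23 nL) or DMSO pinned into cell-free MEM with 10% FBS; blue fluorescence read at 405/460 nm excitation/emission, expressed as auto-fluorescence equivalency to triamterene.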

[7] = qHTS assay to test for compound auto fluorescence at 535 nm (green) in HepG2 cell free culture (AID 720686)
[8] = qHTS assay to test for compound auto fluorescence at 460 nm (blue) in HepG2 cells (AID 720687)
How it was run: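 Blue-channel autofluorescence (Ex/Em 405/460 nm, triamterene-equivalent) was measured after 1 hr compound exposure at 37 C, 5% CO2. Cells were HepG2, plated overnight at 37 C in MEM plus 10% FBS.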

[9] = target: Glucocorticoid receptor (Homo sapiens) (UniProt P04150); test: qHTS assay to identify small molecule agonists of the glucocorticoid receptor (GR) signaling pathway (AID 720691; active = well fitted activation curve with a large enough effect in the signal ratio in the repeat runs, not every such curve was filed as active; the % refers to the signal ratio)
Glucocorticoid receptor (Homo sapiens), sequence (P04150 whole entry, looked up): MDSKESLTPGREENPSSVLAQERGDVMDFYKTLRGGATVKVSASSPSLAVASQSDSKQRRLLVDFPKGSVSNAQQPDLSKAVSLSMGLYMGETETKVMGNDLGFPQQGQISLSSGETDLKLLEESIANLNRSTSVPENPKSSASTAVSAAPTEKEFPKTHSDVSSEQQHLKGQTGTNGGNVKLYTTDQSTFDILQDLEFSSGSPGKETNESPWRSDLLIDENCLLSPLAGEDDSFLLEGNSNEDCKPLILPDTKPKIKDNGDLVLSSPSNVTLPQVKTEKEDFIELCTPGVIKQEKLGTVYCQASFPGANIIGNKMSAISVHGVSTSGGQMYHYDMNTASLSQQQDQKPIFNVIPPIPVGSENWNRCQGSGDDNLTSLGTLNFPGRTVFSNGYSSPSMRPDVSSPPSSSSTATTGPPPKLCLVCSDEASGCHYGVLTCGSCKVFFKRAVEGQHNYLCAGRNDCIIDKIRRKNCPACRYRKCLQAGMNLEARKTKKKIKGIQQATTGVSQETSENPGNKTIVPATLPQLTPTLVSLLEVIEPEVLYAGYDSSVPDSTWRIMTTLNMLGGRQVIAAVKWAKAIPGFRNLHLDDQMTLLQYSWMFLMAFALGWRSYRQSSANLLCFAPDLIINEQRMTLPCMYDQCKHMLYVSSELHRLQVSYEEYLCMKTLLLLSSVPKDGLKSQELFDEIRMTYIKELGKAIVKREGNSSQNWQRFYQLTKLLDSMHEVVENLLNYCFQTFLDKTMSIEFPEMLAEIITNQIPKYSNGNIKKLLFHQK
How it was run: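 Reporter read-out: fluorescence intensity following 2 h room-temperature LiveBLAzer B/G FRET substrate loading. Prior step: GR-bla HeLa cells held 4 h, then treated 18 h at 37 C.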

[10] = target: Glucocorticoid receptor (Homo sapiens) (UniProt P04150); test: qHTS assay to identify small molecule antagonists of the glucocorticoid receptor (GR) signaling pathway (AID 720692; active = well fitted inhibition curve with a large enough effect in the signal ratio in the repeat runs, not every such curve was filed as active; the % refers to the signal ratio)
How it was run: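 Dexamethasone (5 nM final) stimulated a stably integrated GRE-beta-lactamase reporter in HeLa cells during 18 h co-incubation with compounds; signal was quantified as fluorescence intensity of B/G FRET substrate after 2 h.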

[11] = qHTS assay to identify small molecule antagonists of the glucocorticoid receptor (GR) signaling pathway - cell viability counter screen (AID 720693); also: nearly all actives have a fitted effect of over 55% in size
[12] = qHTS assay for identifying genotoxic compounds that show differential cytotoxicity against isogenic chicken DT40 cell lines with known DNA damage response pathways - wild type cell line (AID 743012); also: nearly all actives have a fitted effect of over 60% in size
How it was run: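 Using parental DT40 (300 cells/well), compounds delivered in DMSO incubate 40 h at 37 C/5% CO2. CellTiter-Glo reagent then stands 30 min at room temperature, and luminescence gives cell viability.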

[13] = qHTS assay for identifying genotoxic compounds that show differential cytotoxicity against isogenic chicken DT40 cell lines with known DNA damage response pathways - Rev3 mutant cell line (AID 743014); also: nearly all actives have a fitted effect of over 55% in size
[14] = qHTS assay for identifying genotoxic compounds that show differential cytotoxicity against isogenic chicken DT40 cell lines with known DNA damage response pathways - Rad54/Ku70 mutant cell line (AID 743015); also: nearly all actives have a fitted effect of over 60% in size
[15] = qHTS assay to identify small molecule antagonists of the androgen receptor (AR) signaling pathway - cell viability counter screen (AID 743033; also: nearly all actives have a fitted effect of over 45% in size)
[16] = target: Androgen receptor (Homo sapiens) (UniProt P10275); test: qHTS assay to identify small molecule antagonists of the androgen receptor (AR) signaling pathway (AID 743035; active = well fitted inhibition curve with a large enough effect in the signal ratio in the repeat runs, not every such curve was filed as active; the % refers to the signal ratio)
Androgen receptor (Homo sapiens), sequence (P10275 whole entry, looked up): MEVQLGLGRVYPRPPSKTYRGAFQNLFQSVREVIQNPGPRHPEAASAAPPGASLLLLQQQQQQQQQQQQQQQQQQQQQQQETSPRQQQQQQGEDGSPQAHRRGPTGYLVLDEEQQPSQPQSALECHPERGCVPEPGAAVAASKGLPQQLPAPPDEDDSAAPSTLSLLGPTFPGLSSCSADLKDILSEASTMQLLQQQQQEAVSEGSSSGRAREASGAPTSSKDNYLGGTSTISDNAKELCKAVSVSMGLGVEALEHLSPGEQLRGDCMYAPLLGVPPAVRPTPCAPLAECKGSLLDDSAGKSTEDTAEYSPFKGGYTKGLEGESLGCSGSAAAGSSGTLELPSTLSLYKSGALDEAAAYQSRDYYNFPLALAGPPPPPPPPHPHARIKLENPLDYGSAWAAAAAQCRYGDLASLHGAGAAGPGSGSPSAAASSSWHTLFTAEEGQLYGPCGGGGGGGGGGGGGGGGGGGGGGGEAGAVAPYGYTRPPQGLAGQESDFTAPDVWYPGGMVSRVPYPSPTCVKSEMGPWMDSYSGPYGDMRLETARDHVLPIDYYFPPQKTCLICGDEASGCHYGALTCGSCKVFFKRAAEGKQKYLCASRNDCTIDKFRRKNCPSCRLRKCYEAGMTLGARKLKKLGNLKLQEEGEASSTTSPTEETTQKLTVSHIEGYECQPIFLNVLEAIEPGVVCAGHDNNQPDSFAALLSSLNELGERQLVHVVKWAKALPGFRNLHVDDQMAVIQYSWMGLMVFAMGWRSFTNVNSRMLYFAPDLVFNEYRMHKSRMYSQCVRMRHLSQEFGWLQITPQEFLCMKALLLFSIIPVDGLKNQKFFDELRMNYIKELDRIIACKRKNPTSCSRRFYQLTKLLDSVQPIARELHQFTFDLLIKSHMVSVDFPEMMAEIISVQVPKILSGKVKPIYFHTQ
How it was run: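 Using qHTS, AR-UAS-bla GripTite HEK293 cells received compound, then R1881, and were cultured 16 h at 37C/5% CO2 before a 2 h room-temperature LiveBLAzer B/G FRET substrate step and fluorescence measurement.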

[17] = target: Androgen receptor (Homo sapiens) (UniProt P10275); test: qHTS assay to identify small molecule agonists of the androgen receptor (AR) signaling pathway using the MDA cell line (AID 743040; also: nearly all actives have a fitted effect of over 20% in size)
How it was run: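 After a 5 h incubation at 37C and 0% CO2, MDA-kb2 reporter cells were dosed with compounds in DMSO and kept 16 h under the same conditions. Luciferase activity was then read as luminescence with ONE-Glo.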

[18] = qHTS assay to identify small molecule antagonists of the androgen receptor (AR) signaling pathway using the MDA cell line - cell viability counter screen (AID 743041; also: nearly all actives have a fitted effect of over 45% in size)
How it was run: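 R1881-driven MDA-kb2 AR-luc cells, 3,000/well, were dosed with library compounds for 16 h; cell health came from CellTiter-Fluor fluorescence in the reporter wells.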

[19] = target: Androgen receptor (Homo sapiens) (UniProt P10275); test: qHTS assay to identify small molecule antagonists of the androgen receptor (AR) signaling pathway using the MDA cell line (AID 743042; also: nearly all actives have a fitted effect of over 55% in size)
How it was run: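 Antagonist mode: compounds plus R1881 agonist added to MDA-kb2 AR-luc cells, incubated 16 h at 37C. Luciferase reporter luminescence quantified, with multiplexed CellTiter-Fluor readout for cell viability.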

[20] = qHTS assay to identify small molecule antagonists of the thyroid receptor (TR) signaling pathway - cell viability counter screen (AID 743064); also: nearly all actives have a fitted effect of over 50% in size
How it was run: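 Rat GH3 pituitary tumor cells stably expressing two TR response elements driving luciferase were plated, rested 4 h, then dosed with library compounds and T3 (1 nM final). After 23.5 h at 37 °C, CellTiter-Fluor was added for 30 min and fluorescence recorded.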
% is scaled to controls: 0 for no effect and ±100 for the full control effect.

Nc1cc(S(=O)(=O)O)ccc1O
inactive: outcome [1] | outcome [2] | outcome [3] | outcome [4] | outcome [5] | outcome [6] | outcome [7] | outcome [8] | Potency [9] | outcome [10] | outcome [11] | Potency [12] | Potency [13] | Potency [14] | outcome [15] | outcome [16] | outcome [17] | outcome [18] | outcome [19] | Potency [20]

CC(C)(C)C(=O)CC(=O)C(C)(C)C
inactive: outcome [1] | outcome [2] | outcome [3] | outcome [4] | outcome [5] | outcome [6] | outcome [7] | outcome [8] | Potency [9] | outcome [10] | outcome [11] | Potency [12] | Potency [13] | Potency [14] | outcome [15] | outcome [18] | Potency [20]

CCCCNCC
inactive: outcome [1] | outcome [2] | outcome [3] | outcome [4] | outcome [5] | outcome [6] | outcome [7] | outcome [8] | Potency [9] | outcome [10] | outcome [11] | Potency [12] | Potency [13] | Potency [14] | outcome [15] | outcome [18]

C=CCCCCCCCCCCCCCC
inactive: fluorescence, % of fluorescein [1] -0.003% [at 18.6 µM] | fluorescence, % of fluorescent control [2] 0.006% [at 18.6 µM] | activity change [3] 0.0547% [at 18.6 µM] | fluorescence, % of fluorescent control [4] -0.342% [at 18.6 µM] | fluorescence, % of Rose Bengal [5] 0.0019% [at 18.6 µM] | fluorescence, % of fluorescent control [6] -0.0168% [at 18.6 µM] | fluorescence, % of fluorescein control [7] 0.0254% [at 18.6 µM] | fluorescence, % of fluorescent control [8] 0.001% [at 18.6 µM] | Potency [9] | outcome [10] | outcome [11] | Potency [12] | Potency [13] | Potency [14] | outcome [15] | outcome [18] | Potency [20]

COc1cc2nc(N3CCN(C(=O)C4CCCO4)CC3)nc(N)c2cc1OC (configuration not stated)
inactive: outcome [1] | outcome [2] | outcome [3] | outcome [4] | outcome [5] | outcome [6] | outcome [7] | outcome [8] | Potency [9] | outcome [10] | outcome [11] | Potency [12] | Potency [13] | Potency [14] | outcome [15] | outcome [18]

CC(=O)SCC(CC(=O)c1ccc(C)cc1)C(=O)O (configuration not stated)
inactive: outcome [1] | outcome [2] | outcome [3] | outcome [4] | outcome [5] | outcome [6] | outcome [7] | outcome [8] | Potency [9] | outcome [10] | outcome [11] | Potency [12] | Potency [13] | Potency [14] | outcome [15] | outcome [18] | Potency [20]

CCc1ncc(C)[nH]1
inactive: outcome [1] | outcome [2] | outcome [3] | outcome [4] | outcome [5] | outcome [6] | outcome [7] | outcome [8] | Potency [9] | outcome [10] | outcome [11] | Potency [12] | Potency [13] | Potency [14] | outcome [16] | outcome [17] | outcome [18] | outcome [19] | Potency [20]
